# Rows were chosen to be rich in hits. Some 4.7% of all compounds tested hit in one or more screens of this group.
# TGFb SMAD3 inh – blocks TGF-b signaling | HepG2 CAGA-GFP TGF-b/SMAD3 reporter, GFP fluorescence, 18 h; TGF-beta stimulated, 500 pg/mL final | Potency, µM (series often up to 46.1 µM), inactives show at the highest dose activity, negative = inhibition, hits mostly inhibitors | hit rate 1.2% among 410,000 | AID 588855; further: potency means the concentration at half of the fitted maximal effect; on the % scale 0 is the no-effect control and ±100 the full control effect; nearly all actives have a fitted effect of over 65% in size
#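 HEPG2 CAGA-GFP cells (1000/well, DMEM with 1% FBS) were pre-incubated 2 h at 37 degrees C, given compound by pin tool, then stimulated with TGF-beta at 500 pg/mL final for 18 h before per-cell GFP fluorescence imaging.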
# DRD3 antagonist – antagonists of human D3 dopamine receptor; P35462; D3R cells, DiscoveRx beta-arrestin luminescence, antagonist mode; stronger effect = lower value; max response, negative = inhibition, %; hit rate 2.5% among 360,000; in the data active means max response below about -50%; inconclusive means no clear call, values can overlap the other calls; further: on the % scale 0 is the no-effect control and ±100 the full control effect
# Target sequence (P35462 whole entry, looked up): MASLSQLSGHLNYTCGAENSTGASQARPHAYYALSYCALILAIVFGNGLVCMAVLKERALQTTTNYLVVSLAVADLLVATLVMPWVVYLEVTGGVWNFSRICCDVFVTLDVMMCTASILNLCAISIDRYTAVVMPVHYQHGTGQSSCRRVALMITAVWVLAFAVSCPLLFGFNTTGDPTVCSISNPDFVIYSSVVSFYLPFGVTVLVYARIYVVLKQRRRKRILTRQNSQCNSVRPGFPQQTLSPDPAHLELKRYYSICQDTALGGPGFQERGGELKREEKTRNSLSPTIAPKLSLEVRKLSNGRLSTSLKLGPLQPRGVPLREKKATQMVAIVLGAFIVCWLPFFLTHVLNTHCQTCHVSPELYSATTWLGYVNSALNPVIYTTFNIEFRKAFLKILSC
#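 Cells plated overnight at 1500 cells/well, then exposed to library compounds with dopamine controls for 90 minutes at 37 degrees C. DiscoveRx reagent added for 30–60 minutes at room temperature; luminescence read, quantitative HTS format.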
# HepG2 tox – counter-screen for TGF-b inhibitors: cytotoxicity in HepG2 cells; HepG2 CAGA-GFP viability, ATP luminescence, 18 h; Potency, µM (highest dose often 46.1 µM), inactives show at the highest dose activity change, negative = cytotoxicity, hits mostly cytotoxic; hit rate 0.76% among 410,000; further: potency means the concentration at half of the fitted maximal effect
#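 HepG2 CAGA-GFP cells (1000/well, DMEM with 1% FBS) received compound, then TGF-beta at 500 pg/mL final, and were incubated 18 hours at 37 degrees C. Viability was read by CellTiter-Glo luminescence. Media-only wells were set as complete cell-killing and DMSO as no toxicity.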
# DRD3 agonist – D3 dopamine receptor (human) agonism | D3R DiscoveRx beta-arrestin cells, luminescence, 90 min | max activation, % | hit rate 0.58% among 410,000 | AID 652048 | P35462; in the data active means max activation above about 30%; further: 0% is about no effect
#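 Agonist-mode cell screen: cells plated at 1500/well and incubated overnight at 37 °C, then exposed to library compounds for 90 min at 37 °C. Detection reagent was added for 30–60 min at room temperature, and luminescence was read.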
# S2 tox – cell viability loss in ATXN counter-screen. S2 cells (HEK-293 line with an ATXN2-luciferase reporter) viability, CellTiter-Fluor protease fluorescence, 24 h. Potency, µM (top dose mostly 56.7 µM), usual class: cytotoxic. hit rate 0.49% among 400,000. AID 651635; further: potency means the concentration at half of the fitted maximal effect; nearly all actives have a fitted effect of over 40% in size
# ATXN2 expr inh – ATXN2 expression inhibition; HEK-293 ATXN2-luciferase reporter, luminescence, 24 h; Potency, µM (highest dose often 57 µM), without a hit: at the highest dose activity change, negative = inhibition, actives largely listed as inhibitors; hit rate 0.72% among 360,000; further: potency means the concentration at half of the fitted maximal effect; on the % scale 0 is the no-effect control and ±100 the full control effect; nearly all actives have a fitted effect of over 55% in size
#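 qHTS (up to 57 uM final) was run with 24 h compound exposure of reporter cells at 37 °C. Each well was multiplexed: SteadyGlo luminescence measured ATXN2-luciferase expression after a fluorogenic Gly-Phe-AFC viability readout (25 uM final).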
# Starred values were filed as active, the others as inactive; i = inactive; ? = inconclusive; / = not tested or not shown; ! = not confirmed by another sample. Unless noted, the call rests on the fitted dose curve; in most records, active means well fitted curve in the direction sought with a large enough effect; inconclusive means small, poorly fitted or top-dose-only effect, or another doubt; inactive means no such curve, though single readings can be large; an effect the other way counts as inactive or inconclusive.
SMILES,TGFb SMAD3 inh,DRD3 antagonist,HepG2 tox,DRD3 agonist,S2 tox,ATXN2 expr inh
Cc1cccc(NC(=O)CCc2c(C)nc3c(c(C)nn3C(C)(C)C)c2C)c1C,-10%,/,-9%,4,i,-9%
C=CCNC(=S)NNC(=O)c1ccc(OCCC)cc1,21%,57,2%,-11,i,4%
COc1ccc([C@H]2/C=C\CN(C(=O)C3CCCC3)[C@@H](C)C(=O)N2Cc2ccc(F)cc2)cc1,-10%,?,-12%,-20,20µM*,?
Cc1ccc(CN2CCN(/N=C\c3cccc([N+](=O)[O-])c3)CC2)cc1,-19%,-56*,-3%,-23,i,-24%
CC(=O)Nc1c(C)ccc2nsnc12,6%,-77*,3%,8,i,6%
COc1ccc(/C=N/NC(=O)c2cc3c(ccc4ccccc43)o2)cc1OC,-10%,3,-17%,1,i,?
Cc1cccc(N(C)S(=O)(=O)c2c(C(=O)N3CCCCCC3)c(C)n(C)c2C)c1,-1%,/,-9%,4,?,1%
C#CCOCCOCCOCCNc1nc(N2CCN(C(=O)CCCCCCCCCCNC(=O)[C@H](CO)n3cc(CCCSC)nn3)CC2)nc(N2CCN(C(=O)CCCCCCCCCCNC(=O)[C@H](CCCCN)n3cc(CCO)nn3)CC2)n1,-16%,-9,-25%,6,?,-18%
CC1(C)CC(CC(=O)NC(=S)Nc2ccc([N+](=O)[O-])cc2)C(=O)O1 (stereo unspecified),3%,-83*,6%,-14,i,0%
COc1ccc(-c2nc3cnccn3c2Nc2ccc(C)cc2)cc1,?,17,-2%,6,?,-26%
Cc1cc(OCCN2CCCC2)ccc1[N+](=O)[O-],20%,-63*,2%,-23,i,2%
O=c1[nH][nH]c(C(F)(F)F)c1C=NCc1cccc(Cl)c1,-7%,-88*,-18%,-4,i,-5%
O=C(Nc1ccc(Oc2ccnc3[nH]ccc23)c(F)c1)c1cccn(-c2ccc(F)cc2)c1=O,/,/,/,/,/,-19%
Oc1ccc(Cl)cc1CNCC1CCCCC1,-8%,-76*,-6%,-49,i,3%
COC(=O)CCN(c1ccccc1)C(CNS(=O)(=O)c1ccccc1)c1ccccc1 (stereo unspecified),?,/,-35%,-8,i,-25%
COc1cccc(CN2CCN(c3ncccn3)CC2)c1OC,0%,-1,8%,11,?,3%
COc1cccc(NS(=O)(=O)c2ccc3[nH]c4c(c3c2)CCCCCC4)c1,?,/,13µM*,2,i,-23%
O=C(c1ccc(Cl)cc1)c1cn(Cc2ccccc2)c2cc3c(cc2c1=O)OCCO3,-13%,/,-12%,-8,i,0%
COc1cc(NS(=O)(=O)c2ccc(C(=O)O)cc2)c2nc(C)ccc2c1,-16%,/,-15%,/,/,/
COc1ccc(CCNC(=O)C2CCN(S(=O)(=O)c3c(C)noc3/C=C/c3ccc(C)cc3)CC2)cc1OC,-19%,/,-1%,-12,i,-5%
CC[C@H](C)C(C(=O)N1CCN(C(=O)OC(C)(C)C)CC1)n1cc(C(CO)NC(=O)OC(C)(C)C)nn1 (stereo partly specified),1%,-25,-7%,8,i,4%
O=P(O)(O)C(O)(Cc1cnc2ccccn12)P(=O)(O)O,/,/,/,-5,i,/
CC1(C)N=C(N)N=C(N)N1c1ccc(OCC(=O)Nc2ccccc2)c(Cl)c1,0%,-62*,-68%,-6,i,/
CCc1ncnc2cc(OC)c(OC)cc12,/,/,/,-9,/,/
O=C(Nc1ccc2c(c1)OCO2)Nc1ccc2c(c1)OCO2,-2%,-22,-12%,-17,i,12%
COc1ccc(Br)cc1/C=C/C(=O)Nc1ccc2ccccc2c1,?,-1,-16%,-10,?,6%
OCCNc1c2ccccc2nc2ccccc12,?,5,3%,4,/,19µM*
O=C(NNc1ccccc1Br)C(O)(c1cccc(C(F)(F)F)c1)c1cccc(C(F)(F)F)c1,7.9µM*,-29,-103%,-2,/,?
O=C(NCCNC(=O)c1ccccc1)c1ccccc1,-7%,-1,1%,0,i,-4%
N=c1sccn1CC(=O)Nc1cccc(S(=O)(=O)N2CCCCCC2)c1,-2%,-2,1%,-4,16µM*,/

# Assay outcomes (PubChem)
